Laboratory results taken from PubChem BioAssay.

Test: modulators of S6 phosphorylation in cells, primary screen, cell-based, A549, cytoblot, luminescence, serum-stimulated (AID 1158);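 further: serum-stimulated A549 lung adenocarcinoma cells; signal is phosphorylated S6 detected by cytoblot immunostaining with HRP secondary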
Conditions: A549 phospho-S6 cytoblot, 5 h, higher = more signal

SMILES	z-score
COCCOC(=O)N1C(=O)[C@@]2(c3cc(C#Cc4ccc(OC)cc4)ccc31)[C@H](C(=O)N1CCCCCCC1)[C@H]1C(=O)O[C@H](c3ccccc3)[C@H](c3ccccc3)N1[C@@H]2c1ccc(O)cc1	1.27
COc1cc2c(cc1OC)CN(C(=O)[C@H]1[C@@H]3C(=O)O[C@@H](c4ccccc4)[C@@H](c4ccccc4)N3[C@@H](c3ccc(OCCO)cc3)[C@]13C(=O)Nc1ccc(C#CC4(O)CCCCCC4)cc13)CC2	0.108
CCCC[C@@H]1C[C@H]1[C@@H](NC(=O)c1cccnc1)c1ccc(-c2ccccc2)cc1	-0.0675
CON(C)C(=O)C=C1C[C@@H](c2cccc(Cl)c2)O[C@@H](c2cccc(Cl)c2)O1	0.178
COCCCNC(=O)[C@]1(CCC(=O)OC(C)(C)C)N=C(c2ccc(OCCCO)cc2)O[C@@H]1c1ccccc1	-0.507
C=CCOC(=O)[C@H]1[C@@H]2C(=O)O[C@@H](c3ccccc3)[C@@H](c3ccccc3)N2[C@@H](c2ccc(OCCOC(=O)[C@H]3C[C@H]4C(=O)N[C@@H](Cc5ccccc5)C(=O)N4[C@H]3c3ccc(O)cc3)cc2)[C@]12C(=O)Nc1ccc(I)cc12	-0.481
CC(C)(C)N1CC=CC23O[C@@H]4C=CCOC(=O)[C@@H]4[C@H]2C(=O)N(CCCO)[C@@H]3C1=O (some centres not stated)	0.364
NCCCCCCNC(=O)[C@@H]1C[C@@H]2C(=O)N3CCC[C@H]3C(=O)N2[C@@H]1c1ccc(O)cc1	-0.164
CCCCC(CC)C(O)C1C=CC2C(=O)N(c3ccccc3)C(=O)C2N1Nc1ccc([N+](=O)[O-])cc1 (configuration not stated)	-0.429
C=C(COC)/C(=C/C[C@@H](OC(=O)c1ccncc1)c1ccc(CO)o1)c1cnc2ccccc2c1	-0.188
COCCCNC(=O)[C@@H]1c2ccccc2C(=O)N(Cc2ccccc2C(F)(F)F)[C@H]1c1ccc(CO)cc1	0.0987
CCCN1C(=O)[C@]2(Cc3ccccc3)N=C(c3ccc(OCCCO)cc3)O[C@@H]2c2ccccc21	1.56
CO[C@H]1O[C@H](CO)[C@@H](OC(=O)Nc2ccccc2-c2ccccc2)[C@H](OC(=O)Nc2ccc3c(c2)OCO3)[C@@H]1OC(=O)Nc1ccc2c(c1)OCO2	-0.0176
COCCOC(=O)N1C(=O)[C@@]2(c3cc(C#CC4(O)CCCCCC4)ccc31)[C@H](C(N)=O)[C@H]1C(=O)O[C@H](c3ccccc3)[C@H](c3ccccc3)N1[C@@H]2c1ccc(O)cc1	-0.0551
CC(CO)N1C(=O)[C@@H]2C3C(=O)OCCC/C=C\[C@H]3OC23C=CCN(Cn2nnc4ccccc42)C(=O)[C@@H]13 (some centres not stated)	0.282
C[C@]1(C(=O)NC2CC2)c2ccccc2C(=O)N(Cc2ccc(OC(F)(F)F)cc2)[C@H]1c1ccc(CO)cc1	-0.111
COc1ccc([Si](C)(C)[C@H]2[C@H](CCn3cc([C@H](O)c4ccccc4)nn3)O[C@@]3(C(=O)N(Cc4cccc(N5C(=O)c6cccc7cccc5c67)c4)c4ccccc43)[C@@H]2C)cc1	-0.0203
COc1ccc([Si](C)(C)[C@H]2[C@H](CCO)O[C@@]3(C(=O)N(Cc4cccc(N5CCCCC5=O)c4)c4ccccc43)[C@@H]2C)cc1	0.781
O=C1O[C@@H](c2ccccc2)[C@@H](c2ccccc2)N2[C@@H](c3ccc(O)cc3)[C@]3(C(=O)Nc4ccc(C#CCCO)cc43)[C@@H](C(=O)NC[C@H](O)c3ccccc3)[C@H]12	-0.318
CC(C)CN1C(=O)[C@@]2(Cc3ccccc31)c1ccccc1C(=O)N(Cc1ccccc1C(F)(F)F)[C@H]2c1ccc(CO)cc1	2.04
CC(C)C(O)C1C=CC2C(=O)N(C)C(=O)C2N1N(c1ccccc1)c1ccccc1 (configuration not stated)	-1.38
C=CCC(OC(C)=O)[C@@H]1[C@@H](N(Cc2ccc(-c3ccccc3)cc2)C(=O)c2cccc3ccccc23)c2cc(OCCCO)ccc2N1C(=O)Cc1ccc2ccccc2c1 (some centres not stated)	0.393
Cc1ccc(S[C@]2(C(=O)NC3CC3)CC(=O)N(Cc3ccccc3Cl)[C@@H]2c2ccc(CO)cc2I)cc1	-0.331
O=C1NCC(=O)N2[C@@H]1C[C@@H](C(=O)O)[C@H]2c1ccc(O)cc1	-0.174
CC(C)CNC(=O)[C@@]1(c2ccc([N+](=O)[O-])cc2)CC(=O)N(C2CCCCC2)[C@@H]1c1ccc(CO)cc1I	-0.183
COc1ccc(NN2C(C(O)c3ccccn3)C=CC3C(=O)N(C4CCCCC4)C(=O)C32)cc1 (configuration not stated)	-0.552
[N-]=[N+]=NCc1ccccc1C[C@@]1(C(N)=O)N=C(c2ccc(OCCCO)cc2)O[C@@H]1c1ccccc1CN=[N+]=[N-]	-0.107
